# Data reported in PubChem BioAssay (NCATS).
# “And” between values parts separate entries of the source, which are not always exact repeats. Identical values can stand only once. Records with an inconclusive call do not appear. Where a call stands in place of a potency, no number is given. The source made the active and inactive calls. Unless noted, calls come from the whole dose curve; as a rule, active = well fitted curve in the direction sought with a large enough effect; inconclusive = small, poorly fitted or top-dose-only effect, or another doubt; inactive = no such curve, though single readings can be large; an effect the other way counts as inactive or inconclusive. Non-standard residues stand in square brackets, D forms with d. Residues, ends and D or L forms follow the SMILES beside them. Peptide text beside a SMILES is read from it. *: point of attachment. Sta = CC(C)C[C@H](N)[C@@H](O)CC(=O)O; Isovaleryl = CC(C)CC(=O)*
# Tests used:
# [1] = qHTS of pediatric cancer cell lines to identify multiple opportunities for drug repurposing: Primary screen for TC32 cells (AID 1347089); note: nearly all actives have a fitted effect of over 60% in size; note: potency is the fitted concentration of half-maximal effect
# How it was run: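 A viability screen of TC32 cells was run over 48 h, with primary MIPE doses spanning 0.78 nM–46 µM and NPC doses 0.59 nM–46 µM. ATP luminescence (CellTiter-Glo) served as the read-out.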
# [2] = qHTS of pediatric cancer cell lines to identify multiple opportunities for drug repurposing: Primary screen for DAOY cells (AID 1347090); note: nearly all actives have a fitted effect of over 55% in size; note: potency is the fitted concentration of half-maximal effect
# How it was run: (§1)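 Eight- or eleven-point concentration series, 48 h treatment at 37 degrees C in growth media; readout CellTiter-Glo luminescence. Potency and efficacy were taken from the concentration-response curves.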
# [3] = qHTS of pediatric cancer cell lines to identify multiple opportunities for drug repurposing: Primary screen for SJ-GBM2 cells (AID 1347091); note: potency is the fitted concentration of half-maximal effect
# How it was run: as §1
# [4] = qHTS of pediatric cancer cell lines to identify multiple opportunities for drug repurposing: Primary screen for A673 cells (AID 1347092); note: nearly all actives have a fitted effect of over 45% in size; note: potency is the fitted concentration of half-maximal effect
# How it was run: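 Titration-based qHTS on A673 cells: MIPE compounds spanned 11 points (0.78 nM to 46 µM final), NPC compounds 8 points (0.59 nM to 46 µM final). Viability after 48 h was measured by ATP luminescence.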
# [5] = qHTS of pediatric cancer cell lines to identify multiple opportunities for drug repurposing: Primary screen for SK-N-MC cells (AID 1347093); note: potency is the fitted concentration of half-maximal effect
# How it was run: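 Metabolically active cells were quantified by ATP-dependent luminescence (CellTiter-Glo, 15 min at room temperature) following 48 h treatment. Cells had been plated at 500-1,000 per well and settled for 5 h beforehand.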
# [6] = qHTS of pediatric cancer cell lines to identify multiple opportunities for drug repurposing: Primary screen for BT-37 cells (AID 1347094); note: potency is the fitted concentration of half-maximal effect
# How it was run: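 Quantitative HTS format: each compound titrated (MIPE 11 points from 0.78 nM, NPC 8 points from 0.59 nM) onto cells plated 5 hours earlier. After 48 h at 37 degrees C, CellTiter-Glo luminescence was recorded.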
# [7] = target: T1, Tyrosine-protein phosphatase non-receptor type substrate 1 (Homo sapiens) + Leukocyte surface antigen CD47 (Homo sapiens) (UniProt P78324+Q08722); assay: CD47-SIRPalpha protein protein interaction - Alpha assay qHTS validation (AID 1347059);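 note: bead proximity luminescence from CD47 binding SIRPalpha after compound preincubation with SIRPalpha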; note: potency is the fitted concentration of half-maximal effect
# How it was run: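 Soluble extracellular domains: Avi-tag biotinylated SIRPalpha (25 nM) preincubated 30 min RT with compound, then 6His-CD47 (12.5 nM) 30 min; Ni-NTA acceptor and streptavidin donor beads (10 ug/mL) 30 min, AlphaScreen read. PBS pH 7.4, 0.05% IGEPAL.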
# [8] = target: Parathyroid hormone/parathyroid hormone-related peptide receptor (Homo sapiens) (UniProt Q03431); assay: qHTS for PTHR1 Agonists: Optimization Screen against the NCGC LOPAC library (AID 1347079);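 note: GloSensor cAMP luminescence in HEK-293 GP2 cells expressing human PTHR1 with IBMX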
# How it was run: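 Compounds were tested across a qHTS titration. PTHR1-expressing GP2 cells report cAMP rises via GloSensor luminescence after 1 hr compound exposure at 37C with IBMX present.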
# [9] = target: T1, Tyrosine-protein phosphatase non-receptor type substrate 1 (Homo sapiens) + Leukocyte surface antigen CD47 (Homo sapiens); assay: CD47-SIRPalpha protein protein interaction - LANCE assay qHTS validation (AID 1347057; active = well fitted curve in the direction sought with a large enough effect in the signal ratio, with a control signal flat, not every such curve was filed as active; the % refers to the signal ratio; note: series mostly up to about 38 µM)
# How it was run: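 First, His-tagged CD47 and Eu-labelled anti-His antibody met the compound for 30 min; next, site-specifically biotinylated SIRPalpha was added for 30 min; finally streptavidin-APC was added before reading the TR-FRET ratio.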
# Sequence of Parathyroid hormone/parathyroid hormone-related peptide receptor (Homo sapiens) (Q03431 whole entry, looked up): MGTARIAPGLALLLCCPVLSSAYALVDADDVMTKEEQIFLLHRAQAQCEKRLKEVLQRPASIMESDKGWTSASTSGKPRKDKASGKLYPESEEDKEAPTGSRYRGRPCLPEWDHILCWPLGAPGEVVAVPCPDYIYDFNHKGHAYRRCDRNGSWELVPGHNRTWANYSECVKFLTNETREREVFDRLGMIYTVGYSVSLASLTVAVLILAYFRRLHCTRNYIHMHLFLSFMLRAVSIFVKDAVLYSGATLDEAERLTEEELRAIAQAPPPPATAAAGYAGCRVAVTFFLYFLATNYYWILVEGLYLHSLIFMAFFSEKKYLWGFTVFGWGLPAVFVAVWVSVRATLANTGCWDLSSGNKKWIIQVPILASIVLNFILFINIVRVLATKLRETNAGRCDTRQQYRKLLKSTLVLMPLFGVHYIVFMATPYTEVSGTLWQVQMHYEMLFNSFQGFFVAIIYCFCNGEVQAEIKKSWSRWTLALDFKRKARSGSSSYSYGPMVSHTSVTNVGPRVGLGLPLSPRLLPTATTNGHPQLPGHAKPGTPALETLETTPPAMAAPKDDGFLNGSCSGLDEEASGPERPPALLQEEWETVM
# T1 sequence (P78324 whole entry, looked up, the tested form may be a part): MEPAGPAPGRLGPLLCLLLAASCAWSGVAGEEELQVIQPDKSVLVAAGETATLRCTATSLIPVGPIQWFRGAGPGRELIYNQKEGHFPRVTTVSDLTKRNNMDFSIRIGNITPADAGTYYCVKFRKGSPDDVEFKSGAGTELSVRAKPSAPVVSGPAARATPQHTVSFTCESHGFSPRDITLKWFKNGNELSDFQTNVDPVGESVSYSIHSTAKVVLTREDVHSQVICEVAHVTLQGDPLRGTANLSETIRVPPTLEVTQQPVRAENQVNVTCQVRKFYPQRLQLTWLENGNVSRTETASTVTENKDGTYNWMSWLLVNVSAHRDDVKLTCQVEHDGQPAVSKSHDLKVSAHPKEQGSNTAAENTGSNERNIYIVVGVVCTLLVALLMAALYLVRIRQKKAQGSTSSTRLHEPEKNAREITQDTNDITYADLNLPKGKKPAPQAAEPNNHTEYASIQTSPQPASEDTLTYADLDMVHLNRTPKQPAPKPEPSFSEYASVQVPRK
# T1 sequence (Q08722 whole entry, looked up, the tested form may be a part): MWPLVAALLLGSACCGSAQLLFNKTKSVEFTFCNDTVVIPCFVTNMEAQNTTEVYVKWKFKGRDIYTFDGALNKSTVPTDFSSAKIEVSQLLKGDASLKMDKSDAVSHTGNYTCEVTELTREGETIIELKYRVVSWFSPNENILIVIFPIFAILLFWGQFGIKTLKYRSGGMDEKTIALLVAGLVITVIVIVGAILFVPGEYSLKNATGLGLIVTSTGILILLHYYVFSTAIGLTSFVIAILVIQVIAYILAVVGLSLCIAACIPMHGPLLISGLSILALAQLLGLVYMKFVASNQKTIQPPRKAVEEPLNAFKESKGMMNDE
SMILES,Potency [1],Potency [2],Potency [3],Potency [4],Potency [5],Potency [6],Potency [7],outcome [8],outcome [9]
O=C(NOCC1CC1)c1ccc(F)c(F)c1Nc1ccc(I)cc1Cl,inactive,21.1 µM (active) and 11.8 µM (active),9.35 µM (active),10.6 µM (active) and 9.35 µM (active),16.8 µM (active) and 1.87 µM (active),24.6 µM (active) and 21.7 µM (active),,,
O=C1c2ccccc2-c2n[nH]c3cccc1c23,inactive,,inactive,1.87 µM (active),2.64 µM (active),3.43 µM (active),inactive,inactive,
CCCCCCCCCCCCCCCCCCCCCCO,inactive,inactive,inactive,inactive,inactive,inactive,,,
c1ccc2[nH]c(-c3cscn3)nc2c1,inactive,inactive,inactive,inactive,,inactive,,,
COc1cc(OC)c(C(=O)CCCN2CCCC2)c(OC)c1,inactive,inactive,inactive,inactive,inactive,inactive,,,
Cc1cc2cc3c(C)cc(=O)oc3c(C)c2o1,inactive,,inactive,,,inactive,,,
Cc1cc(=O)c2c(O)c3c(O)cc(=O)c4c3c3c(cc(O)c1c23)C(C)(C)C=4O,inactive,1.16 µM (active) and 18.7 µM (active),0.332 µM (active),,1.3 µM (active) and 1.48 µM (active),1.69 µM (active) and 6.85 µM (active),,,
COc1cc(Nc2c(C#N)cnc3cc(OCCCN4CCN(C)CC4)c(OC)cc23)c(Cl)cc1Cl,23.6 µM (active),13.3 µM (active) and 23.5 µM (active),23.7 µM (active),10.6 µM (active) and 11.8 µM (active),2.11 µM (active) and 1.87 µM (active),17.4 µM (active),,,
CC(C)Oc1ccc2c(=O)c(-c3ccccc3)coc2c1,inactive,inactive,inactive,inactive,inactive,inactive,,,
CC1=C(C)C(=O)C(C(CCCCCC(=O)O)c2ccccc2)=C(C)C1=O (stereo unspecified),inactive,inactive,inactive,,inactive,inactive,,,
O=c1oc2cc(O)ccc2s1,inactive,inactive,inactive,9.35 µM (active),23.5 µM (active),inactive,,,
Nc1cccc2c1CN(C1CCC(=O)NC1=O)C2=O (stereo unspecified),inactive,inactive,inactive,inactive,inactive,inactive,,,
COC(=O)N[C@H](C(=O)N[C@@H](Cc1ccccc1)[C@@H](O)CN(Cc1ccc(-c2ccccn2)cc1)NC(=O)[C@@H](NC(=O)OC)C(C)(C)C)C(C)(C)C,inactive,inactive,inactive,inactive,inactive,inactive,,,
CC(=O)NC[C@H]1CN(c2ccc(N3CCOCC3)c(F)c2)C(=O)O1,inactive,inactive,inactive,inactive,inactive,inactive,,,
O=C(NCCO[N+](=O)[O-])c1cccnc1,inactive,inactive,inactive,inactive,,inactive,,,
CC1(C)C(=O)N(CCN2CCC(C(=O)c3ccc(F)cc3)CC2)c2ccccc21,inactive,,inactive,inactive,10.5 µM (active),inactive,inactive,inactive,inactive
O=c1c(O)c(-c2ccc(O)cc2O)oc2cc(O)cc(O)c12,inactive,inactive,inactive,inactive,inactive,inactive,1.85 µM (active),inactive,
CC(C)CC(=O)N[C@H](C(=O)N[C@H](C(=O)N[C@@H](CC(C)C)[C@@H](O)CC(=O)N[C@@H](C)C(=O)N[C@@H](CC(C)C)[C@@H](O)CC(=O)O)C(C)C)C(C)C (Isovaleryl-VV[Sta]A[Sta]-OH),inactive,inactive,inactive,,inactive,inactive,,,

SMILES,Potency [1],Potency [2],Potency [3],Potency [4],Potency [5],Potency [6],Potency [7],outcome [8],outcome [9]
CN(C)c1ccc(O)c2c1C[C@H]1C[C@H]3[C@H](N(C)C)C(=O)C(C(N)=O)=C(O)[C@@]3(O)C(=O)C1=C2O,inactive,inactive,inactive,,,,,,
O=C1CCc2ccc(OCCCCN3CCN(c4cccc(Cl)c4Cl)CC3)cc2N1,inactive,inactive,18.8 µM (active),inactive,inactive,inactive,,,
CCC[C@@H]1C[C@@H](C(=O)N[C@@H]([C@H]2O[C@H](SC)[C@H](O)[C@@H](O)[C@H]2O)[C@@H](C)O)N(C)C1,inactive,inactive,inactive,inactive,inactive,inactive,,,
O=P(O)(O)C(O)(Cn1ccnc1)P(=O)(O)O,inactive,inactive,inactive,inactive,inactive,inactive,,,
COc1ccc2cc([C@H](C)C(=O)O)ccc2c1,inactive,inactive,inactive,inactive,inactive,inactive,inactive,,inactive
COC1=C(OC)C(=O)C(CCCCCCCCCCO)=C(C)C1=O,inactive,,inactive,26.6 µM (active) and 23.5 µM (active),inactive,inactive,,,
CC(C)(S)[C@@H](N)C(=O)O,inactive,inactive,inactive,inactive,inactive,inactive,,,
O=C(O)c1cc(=O)c2c(OCC(O)COc3cccc4oc(C(=O)O)cc(=O)c34)cccc2o1,inactive,inactive,inactive,inactive,inactive,inactive,,,
Cc1cc(Cl)ccc1OCCCC(=O)NO,5.23 µM (active),9.35 µM (active),,2.96 µM (active),2.09 µM (active),,inactive,,inactive
COc1c2occc2cc2ccc(=O)oc12,inactive,inactive,inactive,inactive,inactive,inactive,,,
Cc1c(C(=O)NN2CCCCC2)nn(-c2ccc(Cl)cc2Cl)c1-c1ccc(Cl)cc1,inactive,inactive,13.2 µM (active),4.69 µM (active),21.1 µM (active) and 7.43 µM (active),3.85 µM (active),,,
Cc1cc2c(s1)Nc1ccccc1N=C2N1CCN(C)CC1,inactive,inactive,inactive,inactive,inactive,inactive,,,
C[C@H](Cc1ccc(O)c(O)c1)[C@@H](C)Cc1ccc(O)c(O)c1,,,,,11.8 µM (active),,inactive,inactive,inactive
OC(CN1CCN(c2cccc(Cl)c2)CC1)C(c1ccccc1)c1ccccc1 (stereo unspecified),inactive,,,18.7 µM (active),10.5 µM (active),,,inactive,
N=C(N)c1ccc2cc(OC(=O)c3ccc(N=C(N)N)cc3)ccc2c1,inactive,inactive,inactive,inactive,inactive,inactive,,,
CN1C(C(=O)Nc2ccccn2)=C(O)c2sccc2S1(=O)=O,inactive,inactive,inactive,inactive,inactive,inactive,,,
COC(=O)[C@H](Cc1ccccc1)NC(=O)[C@@H](N)CC(=O)O (H-Asp-Phe-OMe),inactive,inactive,inactive,inactive,inactive,inactive,,,
CCCS(=O)c1ccc2nc(NC(=O)OC)[nH]c2c1 (stereo unspecified),inactive,26.6 µM (active) and 23.5 µM (active),21.1 µM (active) and 18.7 µM (active),29.6 µM (active),7.5 µM (active) and 18.7 µM (active),,,,
